Results filed as inconclusive are left out. Active and inactive are the calls of the source. Unless noted, the call rests on the fitted dose curve; in most records, active means well fitted curve in the direction sought with a large enough effect; inconclusive means small, poorly fitted or top-dose-only effect, or another doubt; inactive means no such curve, though single readings can be large; an effect the other way counts as inactive or inconclusive.
Experiments:
[1] = qHTS profiling of the MIPE4 collection as inhibitors of Plasmodium falciparum (DD2) proliferation (AID 743345; call rule not given here); details: P. falciparum Dd2 in erythrocytes, SYBR Green DNA, 72 h; at 28.5 µM (top of the series) unless noted
Procedure, shortened: (§1)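 Erythrocytes infected with P. falciparum (0.3% parasitemia, 2.5% hematocrit) incubated with compounds 72 h at 37 C, 5% CO2. Lysis with saponin/Triton buffer containing SYBR Green I, overnight at room temperature in the dark; DNA fluorescence (485/535 nm) normalised to 0.29 uM artemisinin and DMSO.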

[2] = qHTS profiling of the MIPE4 collection as inhibitors of Plasmodium falciparum (DD2) proliferation (Rep 2) (AID 743346; call rule not given here); details: P. falciparum Dd2 in erythrocytes, SYBR Green DNA, 72 h; at 28.5 µM (top of the series) unless noted
Procedure, shortened: as §1

[3] = qHTS profiling of the MIPE4 collection as inhibitors of Plasmodium falciparum (HB3) proliferation (AID 743347; call rule not given here;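 further: plate controls were DMSO vehicle wells for no effect and artemisinin wells for full effect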); details: P. falciparum HB3 in erythrocytes, SYBR Green DNA, 72 h; at 28.5 µM (top of the series) unless noted
Procedure, shortened: as §1

[4] = High-throughput drug toxicity screening in the BPDCN cell line Gen2.2 (AID 1224824; call rule not given here); details: Gen2.2 BPDCN cells; at 45.8 µM (top of the series) unless noted
Procedure, shortened: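 Readout is ATP luminescence from Gen2.2 cells after two days of drug exposure in serum-containing medium at 37 °C. Values express percent activity, with vehicle defining full signal and 9.2 uM bortezomib defining zero.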

[5] = High-throughput drug toxicity screening in the BPDCN cell line Cal-1 (AID 1224825; call rule not given here); details: Cal-1 BPDCN cell viability, qHTS; at 45.8 µM (top of the series) unless noted
Procedure, shortened: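 500 Cal-1 cells/well, RPMI + glutamine + 10% FBS (phenol red-free); cpd added by pin tool; 48 h, 37C, 5% CO2; CTG 15 min RT, lumi read. Normalised: DMSO 100%, bortezomib 9.2 uM 0%.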

[6] = qHTS assay for measurement of the activity of small molecule inhibitors on Zika virus induced Caspase-3 activity in human iPSC derived neural progenitor cells (hNPCs) (AID 1224857); further: % of control where 0% means no effect; nearly all actives have a fitted effect of over 65% in size
Procedure, shortened: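 hNPCs seeded 350 cells/well, cultured 16–20 h; compounds added 1 h before ZIKV (2 FFU/cell), 37 C 6 h. Caspase-Glo 3/7 luminescence after 30 min RT; % inhibition from induction scaled to uninfected (0%) and infected (100%) wells.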

[7] = qHTS assay for measurement of the activity of small molecule inhibitors on Zika virus induced Caspase-3 activity in human astrocytoma cells (AID 1224859);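 further: plate controls were ZIKV-infected untreated cells for no effect and uninfected cells for full effect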
Procedure, shortened: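 Luminescence read-out (Caspase-Glo 3/7, 30 min RT) of caspase activity in SNB-19 cells infected 6 h with ZIKV, 2 FFU/cell, after 1 h compound pretreatment; % inhibition from induction normalised to uninfected (0%) and infected (100%) wells.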

[8] = qHTS Screen of the MIPE 4.0 Collection Against Ewings Sarcoma (TC71) (AID 1259253); further: nearly all actives have a fitted effect of over 40% in size; further: potency means the concentration at half of the fitted maximal effect
Procedure, shortened: (§2)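 After a 4 h attachment period in RPMI/5% FBS, cells were pin-dosed with test compounds; DMSO served as negative and 9.2 uM bortezomib (final) as positive control. Luminescent CellTiter-Glo signal at 48 h defined viability.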

[9] = qHTS Screen of the MIPE 4.0 Collection Against Ewings Sarcoma (EW8) (AID 1259255); further: nearly all actives have a fitted effect of over 35% in size; further: potency means the concentration at half of the fitted maximal effect;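 on viability: 100% = DMSO-treated cells and 0% = medium-only wells without cells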
Procedure, shortened: as §2

[10] = qHTS Screen of the MIPE 4.0 Collection Against Ewings Sarcoma (TC32) (AID 1259256); further: nearly all actives have a fitted effect of over 45% in size; further: potency means the concentration at half of the fitted maximal effect
Procedure, shortened: as §2

[11] = qHTS profiling of the MIPE4 collection as inhibitors of Plasmodium falciparum (3D7) proliferation (AID 743344; call rule not given here;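 further: scaled between DMSO vehicle wells and 0.29 µM artemisinin as full inhibition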); details: P. falciparum 3D7 in erythrocytes, SYBR Green DNA fluorescence, 72 h; at 28.5 µM (top of the series) unless noted
Procedure, shortened: as §1

[12] = qHTS profiling for inhibitors of Plasmodium falciparum (HB3) proliferation (AID 743324); details: Plasmodium falciparum HB3 blood-stage proliferation; at 28.7 µM (top of the series) unless noted;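 further: 100% = DMSO vehicle wells and 0% = artemisinin-treated control wells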
Procedure, shortened: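 P. falciparum HB3 grown in erythrocytes (0.3% parasitemia, 2.5% hematocrit final) with compound for 72 h at 37 C, 5% CO2. Parasite DNA detected by SYBR Green after saponin/triton lysis overnight; normalized to 0.29 uM artemisinin and DMSO.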

[13] = Identifying Small Molecule Inhibitors of Pancreatic Cancer Stem Cells (SN12C, Spheroid) (AID 1259360); details: Potency: SN12C spheroid viability;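 further: 100% = DMSO-treated cells and 0% = wells without cells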
Procedure, shortened: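 Monolayer and spheroid cultures are compared. Spheroids form over 14 days in stem cell medium on hydrogel-coated low-attachment plates, then are exposed to compound for 48 h before CellTiter-Glo luminescence.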

[14] = Identifying Small Molecule Inhibitors of Pancreatic Cancer Stem Cells (A278, Adherent) (AID 1259361);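 further: viability read after 48 h compound exposure; 100% = DMSO-treated cells and 0% = cell-free media-only wells; nearly all actives have a fitted effect of over 35% in size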
Procedure, shortened: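 Adherent (2D) versus sphere (3D) formats; spheres generated 14 d in SCM beforehand. Compound transferred by pin tool after 4 h, 48 h incubation, CellTiter-Glo endpoint.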

Compound | parasite growth remaining, % of DMSO control (lower = more inhibition) [1] | parasite growth, % of control (lower = inhibition) [2] | growth, % of control [3] | cell viability, % of control (lower = more cytotoxic) [4] | viability (% of control) [5] | Potency [6] | Potency [7] | Potency [8] | Potency [9] | Potency [10] | parasite growth, % of DMSO control [11] | remaining proliferation (% of control), lower = more inhibition [12] | Potency [13] | IC50 (viability decrease) [14]
O=C(c1ccc(C=Cc2n[nH]c3ccccc23)cc1)N1CCNCC1 | 31.2% | 22.9% | 6.97% | 57.2% | 18% | inactive | inactive | 1.66 µM (active) | 0.662 µM (active) | 0.743 µM (active) | – | – | – | –
O=c1cc(-c2ccc(O)c(O)c2)oc2cc(O)cc(O)c12 | – | 27.8% | 14% | 264% | 68.6% | inactive | inactive | inactive | inactive | inactive | 13% | – | – | –
CN[C@@H]1[C@@H](O)[C@@H](O[C@@H]2[C@@H](O)[C@H](O[C@H]3O[C@H](CN)[C@@H](O)[C@H](O)[C@@H]3O)[C@@H](N)C[C@@H]2NC(=O)[C@@H](O)CN)OC[C@]1(C)O | 99.3% | – | 53.1% | 111% | 100% | inactive | inactive | inactive | inactive | inactive | 94% | – | – | –
CN1c2ccccc2C(=O)N2CCc3c([nH]c4ccccc34)C21 (stereo not given) | 103% | 90.2% | 55% | 54.1% | 97% | inactive | inactive | 23.5 µM (active) | inactive | 14.8 µM (active) | 94.3% | – | – | –
CN1N=C(N)c2cn([C@@H]3O[C@H](COP(=O)(O)O)[C@@H](O)[C@@H]3O)c3ncnc1c23 | 100% | 67.6% | 98.6% | 199% | 76.2% | inactive | inactive | 7.43 µM (active) | 13.2 µM (active) | 2.64 µM (active) | 82.4% | – | – | –
OC(c1cc(C(F)(F)F)nc2c(C(F)(F)F)cccc12)C1CCCCN1 (stereo not given) | 9.36% | 23.2% | 61.8% | 9.36% | 7.54% | inactive | inactive | 20.9 µM (active) | 20.9 µM (active) | 26.4 µM (active) | 11% | – | – | –
CCC(=C(c1ccc(O)cc1)c1ccc(OCCNC)cc1)c1ccccc1 | 15.1% | 13.1% | 3.87% | 16.9% | 4.15% | inactive | inactive | 20.9 µM (active) | 26.4 µM (active) | 23.5 µM (active) | 5.26% | – | – | –
CC[C@H](CC#N)OC(=O)N[C@@H](C)c1cccc(NC(=O)Nc2ccc(-c3cnco3)c(OC)c2)c1 | – | – | 9.12% | 74.3% | 18.6% | inactive | inactive | 0.469 µM (active) | 0.469 µM (active) | 0.469 µM (active) | 12.8% | – | – | –
CC(C)CNc1ccnc(NCc2csc(-c3ccccc3)n2)n1 | 31.7% | 25% | 10.6% | 74.3% | 5.31% | inactive | inactive | 9.35 µM (active) | 18.7 µM (active) | 14.8 µM (active) | 7.23% | -0.95% | – | –
CCCCCCOC(=O)N=C(N)c1ccc(NCc2nc3cc(C(=O)N(CCC(=O)OCC)c4ccccn4)ccc3n2C)cc1 | 28.2% | 16% | 7.43% | 274% | 17.1% | inactive | inactive | 20.9 µM (active) | 8.33 µM (active) | 7.43 µM (active) | 9.57% | – | – | –
NC(=O)c1ccc(N(C(N)=O)c2c(F)cccc2F)nc1-c1ccc(F)cc1F | 104% | 59.1% | 78.7% | 215% | 92.1% | inactive | inactive | inactive | inactive | inactive | 79.5% | 85.6% | inactive | inactive

— PubChem BioAssay (NCATS)
